# Test results: the supplement of paper PMC4022240
# ± gives the standard deviation.
# T1: HaloTag-ATRX ADD domain (163-292)
# T1 chain: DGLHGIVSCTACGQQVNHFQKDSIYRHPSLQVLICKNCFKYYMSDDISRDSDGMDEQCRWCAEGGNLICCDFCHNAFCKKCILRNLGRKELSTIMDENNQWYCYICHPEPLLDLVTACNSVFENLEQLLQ
# Key:
# Experiment in all cases: peptide microarray binding signal (635 nm), min-max normalized on array (fraction of array maximum); higher = stronger binding
# [1] = target: T1, HaloTag-ATRX ADD domain (163-292)
# Method in brief: (§1)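 For each library, binding signal was taken as the triplicate-spot mean intensity and then min-max scaled. Spots of histone 13-mer peptide–cellulose conjugates on nitrocellulose, printed in triplicate with a Cy3 tracer, were probed for 1 h at 4°C with either biotin-labelled HaloTag reader fusions (10 nM to 1 μM) and streptavidin-Alexa Fluor 647 or rabbit histone antibodies (1:10,000 to 1:2,000) and anti-rabbit Alexa 647. Readout at 635 nm came from an Axon GenePix 4000B.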
# [2] = target: HaloTag-ING2 PHD (mouse Ing2 200-280)
# Method in brief: as §1
# [3] = target: anti-H3K4me3 antibody ab8580
# Method in brief: as §1
# [4] = target: anti-H3K9me3 antibody ab8898
# Method in brief: as §1
# [5] = peptide region: H3 5-17, peptide modifications: H3T11ph H3K14me2, binder concentration: 1:2,000 dilution
# [6] = peptide region: H3 5-17, peptide modifications: H3T11ph H3K14me2, binder concentration: 1:10,000 dilution
# [7] = peptide region: H3 5-17, peptide modifications: H3T11ph H3K14me3, binder concentration: 1:2,000 dilution
# [8] = peptide region: H3 5-17, peptide modifications: H3T11ph H3K14me3, binder concentration: 1:10,000 dilution
# [9] = peptide region: H3 11-23, peptide modifications: H3K14ac H3K18ac, binder concentration: 1:2,000 dilution
# [10] = peptide region: H3 11-23, peptide modifications: H3K14ac H3K18ac, binder concentration: 1:10,000 dilution
# [11] = peptide region: H3 11-23, binder concentration: 1:2,000 dilution
# [12] = peptide region: H3 11-23, binder concentration: 1:10,000 dilution
# [13] = peptide region: H3 5-17, peptide modifications: H3T11ph, binder concentration: 1:2,000 dilution
# [14] = peptide region: H3 5-17, peptide modifications: H3T11ph, binder concentration: 1:10,000 dilution
# [15] = peptide region: H3 5-17, peptide modifications: H3T11ph H3K14ac, binder concentration: 1:2,000 dilution
# [16] = peptide region: H3 5-17, peptide modifications: H3T11ph H3K14ac, binder concentration: 1:10,000 dilution
# [17] = peptide region: H3 5-17, peptide modifications: H3S10ph, binder concentration: 1:2,000 dilution
# [18] = peptide region: H3 5-17, peptide modifications: H3S10ph, binder concentration: 1:10,000 dilution
# [19] = peptide region: H3 11-23, peptide modifications: H3K14ac H3K18me3, binder concentration: 1:2,000 dilution
# [20] = peptide region: H3 11-23, peptide modifications: H3K14ac H3K18me3, binder concentration: 1:10,000 dilution
# [21] = peptide region: H3 11-23, peptide modifications: H3K14ac H3K18me2, binder concentration: 1:2,000 dilution
# [22] = peptide region: H3 11-23, peptide modifications: H3K14ac H3K18me2, binder concentration: 1:10,000 dilution
# [23] = peptide region: H3 11-23, peptide modifications: H3K14ac H3R17me2a, binder concentration: 1:2,000 dilution
# [24] = peptide region: H3 11-23, peptide modifications: H3K14ac H3R17me2a, binder concentration: 1:10,000 dilution
binder,measurement,setting,value
QTARKSTGGKAPR [H3 5-17 Q T A R K S Tph G G Kme2 A P R],peptide microarray binding signal,"[1]; peptide region: H3 5-17, peptide modifications: H3T11ph H3K14me2, binder concentration: 50 nM",0.00216 ± 8e-05
same,peptide microarray binding signal,"[1]; peptide region: H3 5-17, peptide modifications: H3T11ph H3K14me2, binder concentration: 500 nM",0.00505 ± 0.00083
same,peptide microarray binding signal,"[2]; peptide region: H3 5-17, peptide modifications: H3T11ph H3K14me2, binder concentration: 10 nM",0.00239 ± 0.00024
same,peptide microarray binding signal,"[2]; peptide region: H3 5-17, peptide modifications: H3T11ph H3K14me2, binder concentration: 100 nM",0.00213 ± 0.00021
same,peptide microarray binding signal,[3]; [5],0.00496 ± 0.0019
same,peptide microarray binding signal,[3]; [6],0.00605 ± 0.0024
same,peptide microarray binding signal,[4]; [5],0.00177 ± 0.00016
same,peptide microarray binding signal,[4]; [6],0.00248 ± 0.00058
QTARKSTGGKAPR [H3 5-17 Q T A R K S Tph G G Kme3 A P R],peptide microarray binding signal,"[1]; peptide region: H3 5-17, peptide modifications: H3T11ph H3K14me3, binder concentration: 50 nM",0.00257 ± 7.4e-05
same,peptide microarray binding signal,"[1]; peptide region: H3 5-17, peptide modifications: H3T11ph H3K14me3, binder concentration: 500 nM",0.00829 ± 0.00052
same,peptide microarray binding signal,"[2]; peptide region: H3 5-17, peptide modifications: H3T11ph H3K14me3, binder concentration: 10 nM",0.00418 ± 0.00034
same,peptide microarray binding signal,"[2]; peptide region: H3 5-17, peptide modifications: H3T11ph H3K14me3, binder concentration: 100 nM",0.00857 ± 0.0014
same,peptide microarray binding signal,[3]; [7],0.00848 ± 0.002
same,peptide microarray binding signal,[3]; [8],0.00582 ± 0.0016
same,peptide microarray binding signal,[4]; [7],0.0639 ± 0.0075
same,peptide microarray binding signal,[4]; [8],0.0181 ± 0.0023
TGGKAPRKQLATK [H3 11-23 T G G Kac A P R Kac Q L A T K],peptide microarray binding signal,"[1]; peptide region: H3 11-23, peptide modifications: H3K14ac H3K18ac, binder concentration: 50 nM",0.00511 ± 0.00036
same,peptide microarray binding signal,"[1]; peptide region: H3 11-23, peptide modifications: H3K14ac H3K18ac, binder concentration: 500 nM",0.013 ± 0.00068
same,peptide microarray binding signal,"[2]; peptide region: H3 11-23, peptide modifications: H3K14ac H3K18ac, binder concentration: 10 nM",0.00913 ± 0.0004
same,peptide microarray binding signal,"[2]; peptide region: H3 11-23, peptide modifications: H3K14ac H3K18ac, binder concentration: 100 nM",0.0128 ± 0.00072
same,peptide microarray binding signal,[3]; [9],0.00445 ± 0.00038
same,peptide microarray binding signal,[3]; [10],0.00896 ± 0.0029
same,peptide microarray binding signal,[4]; [9],0.00139 ± 6.5e-05
same,peptide microarray binding signal,[4]; [10],0.00115 ± 2e-05
TGGKAPRKQLATK [H3 11-23 T G G K A P R K Q L A T K],peptide microarray binding signal,"[1]; peptide region: H3 11-23, binder concentration: 50 nM",0.00481 ± 0.00041
same,peptide microarray binding signal,"[1]; peptide region: H3 11-23, binder concentration: 500 nM",0.0154 ± 0.0015
same,peptide microarray binding signal,"[2]; peptide region: H3 11-23, binder concentration: 10 nM",0.00615 ± 0.00031
same,peptide microarray binding signal,"[2]; peptide region: H3 11-23, binder concentration: 100 nM",0.0175 ± 0.0019
same,peptide microarray binding signal,[3]; [11],0.000849 ± 5.7e-05
same,peptide microarray binding signal,[3]; [12],0.00097 ± 0.00013
same,peptide microarray binding signal,[4]; [11],0.00172 ± 0.00025
same,peptide microarray binding signal,[4]; [12],0.00138 ± 0.00011
QTARKSTGGKAPR [H3 5-17 Q T A R K S Tph G G K A P R],peptide microarray binding signal,"[1]; peptide region: H3 5-17, peptide modifications: H3T11ph, binder concentration: 50 nM",0.0138 ± 0.005
same,peptide microarray binding signal,"[1]; peptide region: H3 5-17, peptide modifications: H3T11ph, binder concentration: 500 nM",0.014 ± 0.0037
same,peptide microarray binding signal,"[2]; peptide region: H3 5-17, peptide modifications: H3T11ph, binder concentration: 10 nM",0.0156 ± 0.0015
same,peptide microarray binding signal,"[2]; peptide region: H3 5-17, peptide modifications: H3T11ph, binder concentration: 100 nM",0.0409 ± 0.0057
same,peptide microarray binding signal,[3]; [13],0.0044 ± 0.0008
same,peptide microarray binding signal,[3]; [14],0.00553 ± 0.00047
same,peptide microarray binding signal,[4]; [13],0.00195 ± 7.3e-05
same,peptide microarray binding signal,[4]; [14],0.00254 ± 0.00012
QTARKSTGGKAPR [H3 5-17 Q T A R K S Tph G G Kac A P R],peptide microarray binding signal,"[1]; peptide region: H3 5-17, peptide modifications: H3T11ph H3K14ac, binder concentration: 50 nM",0.00514 ± 0.00023
same,peptide microarray binding signal,"[1]; peptide region: H3 5-17, peptide modifications: H3T11ph H3K14ac, binder concentration: 500 nM",0.015 ± 0.0014
same,peptide microarray binding signal,"[2]; peptide region: H3 5-17, peptide modifications: H3T11ph H3K14ac, binder concentration: 10 nM",0.00597 ± 0.00044
same,peptide microarray binding signal,"[2]; peptide region: H3 5-17, peptide modifications: H3T11ph H3K14ac, binder concentration: 100 nM",0.0333 ± 0.0053
same,peptide microarray binding signal,[3]; [15],0.000868 ± 6.7e-05
same,peptide microarray binding signal,[3]; [16],0.000685 ± 1.9e-05
same,peptide microarray binding signal,[4]; [15],0.00394 ± 0.0008
same,peptide microarray binding signal,[4]; [16],0.00156 ± 3e-05
QTARKSTGGKAPR [H3 5-17 Q T A R K Sph T G G K A P R],peptide microarray binding signal,"[1]; peptide region: H3 5-17, peptide modifications: H3S10ph, binder concentration: 50 nM",0.00589 ± 6.1e-05
same,peptide microarray binding signal,"[1]; peptide region: H3 5-17, peptide modifications: H3S10ph, binder concentration: 500 nM",0.0117 ± 0.0012
same,peptide microarray binding signal,"[2]; peptide region: H3 5-17, peptide modifications: H3S10ph, binder concentration: 10 nM",0.00955 ± 0.00078
same,peptide microarray binding signal,"[2]; peptide region: H3 5-17, peptide modifications: H3S10ph, binder concentration: 100 nM",0.0203 ± 0.002
same,peptide microarray binding signal,[3]; [17],0.00142 ± 0.0001
same,peptide microarray binding signal,[3]; [18],0.0024 ± 0.00015
same,peptide microarray binding signal,[4]; [17],0.000785 ± 1.3e-05
same,peptide microarray binding signal,[4]; [18],0.0011 ± 1.1e-05
TGGKAPRKQLATK [H3 11-23 T G G Kac A P R Kme3 Q L A T K],peptide microarray binding signal,"[1]; peptide region: H3 11-23, peptide modifications: H3K14ac H3K18me3, binder concentration: 50 nM",0.00953 ± 0.0014
same,peptide microarray binding signal,"[1]; peptide region: H3 11-23, peptide modifications: H3K14ac H3K18me3, binder concentration: 500 nM",0.00948 ± 0.00024
same,peptide microarray binding signal,"[2]; peptide region: H3 11-23, peptide modifications: H3K14ac H3K18me3, binder concentration: 10 nM",0.00841 ± 0.00063
same,peptide microarray binding signal,"[2]; peptide region: H3 11-23, peptide modifications: H3K14ac H3K18me3, binder concentration: 100 nM",0.0201 ± 0.0018
same,peptide microarray binding signal,[3]; [19],0.931 ± 0.11
same,peptide microarray binding signal,[3]; [20],0.499 ± 0.075
same,peptide microarray binding signal,[4]; [19],0.0555 ± 0.018
same,peptide microarray binding signal,[4]; [20],0.016 ± 0.00022
TGGKAPRKQLATK [H3 11-23 T G G Kac A P R Kme2 Q L A T K],peptide microarray binding signal,"[1]; peptide region: H3 11-23, peptide modifications: H3K14ac H3K18me2, binder concentration: 50 nM",0.00727 ± 0.00061
same,peptide microarray binding signal,"[1]; peptide region: H3 11-23, peptide modifications: H3K14ac H3K18me2, binder concentration: 500 nM",0.0126 ± 0.00024
same,peptide microarray binding signal,"[2]; peptide region: H3 11-23, peptide modifications: H3K14ac H3K18me2, binder concentration: 10 nM",0.0171 ± 0.0046
same,peptide microarray binding signal,"[2]; peptide region: H3 11-23, peptide modifications: H3K14ac H3K18me2, binder concentration: 100 nM",0.031 ± 0.014
same,peptide microarray binding signal,[3]; [21],0.0176 ± 0.0051
same,peptide microarray binding signal,[3]; [22],0.0145 ± 0.0016
same,peptide microarray binding signal,[4]; [21],0.00399 ± 0.00012
same,peptide microarray binding signal,[4]; [22],0.00346 ± 0.0001
TGGKAPRKQLATK [H3 11-23 T G G Kac A P Rme2a K Q L A T K],peptide microarray binding signal,"[1]; peptide region: H3 11-23, peptide modifications: H3K14ac H3R17me2a, binder concentration: 50 nM",0.00981 ± 0.001
same,peptide microarray binding signal,"[1]; peptide region: H3 11-23, peptide modifications: H3K14ac H3R17me2a, binder concentration: 500 nM",0.0127 ± 0.00086
same,peptide microarray binding signal,"[2]; peptide region: H3 11-23, peptide modifications: H3K14ac H3R17me2a, binder concentration: 10 nM",0.0112 ± 0.00063
same,peptide microarray binding signal,"[2]; peptide region: H3 11-23, peptide modifications: H3K14ac H3R17me2a, binder concentration: 100 nM",0.0221 ± 0.00099
same,peptide microarray binding signal,[3]; [23],0.00436 ± 0.00064
same,peptide microarray binding signal,[3]; [24],0.00445 ± 0.00022
same,peptide microarray binding signal,[4]; [23],0.00344 ± 0.00027
same,peptide microarray binding signal,[4]; [24],0.002479 ± 2.2e-05
